Screening results from PubChem BioAssay.
Only some compounds are listed: those with a hit (about 4.9% of all), similar ones and a draw of the others.
HSF1 inh = HSF1 inhibition; NIH3T3-HGL HSE-luciferase, MG132-induced, luminescence 8 h; hits give low values; activity change, negative = inhibition, % at 7.5 µM (by protocol); 300,000 compounds, 0.77% hits; AID 2098;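 active = more than half of replicate wells show activity change below -50%, luminescence cut by over half; inconclusive = some wells, but at most half, below -50%; inactive = no replicate well below -50%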;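 note: luciferase reports HSF-1 transcriptional activity via heat shock element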
HSP90 refold inh = HSP90 refolding inhibition in rabbit reticulocyte lysate; luciferase refolding luminescence, 3 h; inhibition, % at 5.6 µM; 290,000 compounds, 0.91% hits;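 active = inhibition above the screen-wide mean plus 3 SD, computed separately per campaign, cut at about 16% in these data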;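 note: inhibitors lower the luminescence because luciferase stays unfolded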
dFosB act = enhances mouse delta FosB homodimer DNA binding | P13346 | purified delta FosB, TAMRA-CDK5 oligo fluorescence polarization; percent of positive-control signal above neutral wells | activation, % at 25 µM | AID 493131 | 340,000 compounds, 0.99% hits;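 active = mean activation above about 17%, with every replicate also reaching it, limit read from the data, passing the limit was not always enough; inconclusive = only one of the two conditions met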
Target sequence (P13346 whole entry, looked up): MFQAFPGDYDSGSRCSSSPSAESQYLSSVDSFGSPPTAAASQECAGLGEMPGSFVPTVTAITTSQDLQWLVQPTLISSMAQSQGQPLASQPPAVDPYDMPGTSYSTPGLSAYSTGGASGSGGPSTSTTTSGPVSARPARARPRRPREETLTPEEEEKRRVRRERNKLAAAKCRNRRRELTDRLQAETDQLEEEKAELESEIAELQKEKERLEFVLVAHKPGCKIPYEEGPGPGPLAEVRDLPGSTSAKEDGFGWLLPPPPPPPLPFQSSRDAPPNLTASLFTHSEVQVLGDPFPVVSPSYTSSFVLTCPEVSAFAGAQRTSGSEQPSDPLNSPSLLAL
MPTP block = permeability transition pore inhibition; inhibition, % at 10 µM; 360,000 compounds, 1.4% hits; isolated mouse mitochondria, Ca2+ swelling absorbance, 30 min;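 active = inhibition of 50% or more, scaled per plate between neutral and stimulator controls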
HSF1 activator = increases HSF-1 driven luciferase reporter signal. activation, % at 9 µM. NIH3T3-HGL HSF-1 luciferase reporter, MG132, 8 h; 100% = twice DMSO control signal. 300,000 compounds, 1.7% hits;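 active = mean replicate activation of at least 50% with a set share of replicates each reaching 50%; inconclusive = only one of those two conditions met; inactive = mean below 50% and too few replicates reaching it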
Platelet DG rel = platelet dense granule release activity; human platelet-rich plasma, SFLLRN dense granule ATP release, luminescence; inhibition, %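 (compounds screened at 7.5 µM in platelet-rich plasma)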; 300,000 compounds, 0.22% hits; AID 1663;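 active = mean replicate score, as percent of positive control, at or above 50; inconclusive = mean below 50 but at least one replicate at or above 50; inactive = mean and every replicate below 50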
Rh123 counter = Rhodamine 123 counter-screen of mitochondrial pore hits | shares compounds with MPTP block | isolated mitochondria, membrane potential, Rhodamine 123 fluorescence | inhibition, % at 10 µM | 5,000 compounds, 78% hits | AID 624504; in the data active = inhibition above about 22%
MPTP abs DR = MPTP inhibition, dose response swelling confirmation; shares compounds with MPTP block; isolated mitochondria swelling, absorbance; IC50, µM; 780 compounds, 58% hits; in the data active = IC50 below about 20 µM
MPTP cs DR = MPTP inhibitor counter-screen activity, dose response. IC50, µM. shares compounds with MPTP block. isolated mitochondria counterscreen, fluorescence read-out. 780 compounds, 49% hits; in the data active = IC50 below about 80 µM
Large screens that a line does not name were inactive (follow-up assays come after a bar, where shown).

Fc1ccc2[nH]c3c(NCc4ccccc4)ncnc3c2c1	MPTP block 83.9 | Rh123 counter 75.4
Cc1ccc(NC(=O)c2ccc3c(c2)[nH]c(=O)n3C(C)C)cc1	none
CCCC(=O)N1CCC1(C)C(=O)Nc1cccc(F)c1 (stereo unspecified)	none (no result: HSF1 inh, HSP90 refold inh, dFosB act, HSF1 activator, Platelet DG rel)
COc1ccc(-c2noc(C3CCCN(C(=O)c4ccc(F)cc4)C3)n2)cc1 (stereo unspecified)	none
Cc1cccc(NC(=O)CSc2nncn2-c2ccccn2)c1	none
COC(=O)c1ccc(NC(=S)NCCC2=CCCCC2)cc1	MPTP block 89.2 | Rh123 counter 86.5
N#Cc1c(NC(=S)NC(=O)c2ccccc2)sc2c1CCCC2	MPTP block 86 | Rh123 counter inactive | MPTP abs DR inactive | MPTP cs DR 6.7
CCCCCC(=O)c1c(C)[nH]c(C(=O)OCC)c1C	none
Cc1ccc(NC(=O)C2CCCN(C3=NS(=O)(=O)c4ccccc43)C2)c(O)c1 (stereo unspecified)	none (no result: HSF1 inh, HSP90 refold inh, HSF1 activator, Platelet DG rel)
COCCN(C(=O)COC(=O)/C=C/c1cccs1)c1c(N)n(Cc2ccccc2)c(=O)[nH]c1=O	none (no result: HSP90 refold inh)
CC(C)(C)C(=O)NC1CC2CCCC(C1)N2C(=O)Nc1cccc(Cl)c1 (stereo unspecified)	none
O=C(NNc1cccc(Cl)n1)Nc1cccc(C(F)(F)F)c1	MPTP block 70 | Rh123 counter 72
Cc1cc(C)cc(Oc2coc3cc(OC(=O)c4cccs4)ccc3c2=O)c1	none
CN(C)CCNc1nc2sc3c(c2c(=O)n1-c1ccc(F)cc1)CCCCC3	none
COc1ccc(OC)c(NC(=O)CSc2ncnc3c2cnn3-c2ccccc2Cl)c1	MPTP block 84.2 | Rh123 counter 82.2
OC(CN1CCN(c2cccc(C(F)(F)F)c2)CC1)c1c[nH]c2ccccc12 (stereo unspecified)	MPTP block 52.6 | Rh123 counter inactive | MPTP abs DR inactive | MPTP cs DR 72.5
O=C(Nc1csc([N+](=O)[O-])c1)Nc1ccccc1Cl	MPTP block 88.8 | Rh123 counter 80.5
CCc1ccc(NC(=O)Cn2ncc3c4ccccc4n(C)c3c2=O)cc1	none
N#C/C(=C(/O)c1ccc2c(c1)OCO2)c1nc2cc(C(F)(F)F)ccc2s1	MPTP block 84.3 | Rh123 counter 93.7
c1ccc2c(C[C@@H]3CNCCN3CC3CCCCC3)cccc2c1	MPTP block 54 (no result: HSP90 refold inh) | Rh123 counter inactive
Cc1ccc(NC(=O)c2ccccc2NS(=O)(=O)c2ccc(Cl)s2)cc1S(=O)(=O)N1CCOCC1	MPTP block 98.9 | Rh123 counter 77.2
COc1ccc(-c2cc3c(=O)n(CC(=O)NCCCc4ccccc4)ncn3n2)cc1	none
COc1cc(CNCc2ccncc2)cc(Br)c1OCc1ccccc1F	MPTP block 94 | Rh123 counter 65
CCc1c(C)c(C#N)c2[nH]c3ccccc3n2c1=S	MPTP block 90 | Rh123 counter 81
O=C(O)c1cccc(S(=O)(=O)Nc2cccc3ccccc23)c1	none
CC(=O)NC(CCc1ccc(Cl)c(Cl)c1)c1cccc(O)c(=O)c1 (stereo unspecified)	none (no result: HSF1 inh, HSP90 refold inh, dFosB act, HSF1 activator, Platelet DG rel)
CN(C)CCCN(C(=O)CCS(=O)(=O)c1ccccc1)c1nc2cc3c(cc2s1)OCO3	none
COCC(=O)Oc1c(Sc2ccccc2[N+](=O)[O-])c(C)nn1C(C)(C)C	MPTP block 60 | Rh123 counter 62
Cc1ccccc1NC(=O)CSc1nnc(C2CC2)n1CC1CCCO1 (stereo unspecified)	none
N=c1n(CC(=O)c2ccc([N+](=O)[O-])cc2)c2ccccc2n1Cc1ccc(Cl)cc1	dFosB act inconclusive, MPTP block 88 | Rh123 counter inactive
CC1CCN(C(=O)c2[nH]c(C(F)(F)F)nc2-c2ccccc2)CC1	none (no result: HSF1 inh, HSP90 refold inh, dFosB act, HSF1 activator, Platelet DG rel)
COc1ccc2nc3cc(Cl)ccc3c(Nc3cc(CN4CCCC4)c(O)c(CN4CCCC4)c3)c2n1	MPTP block 72 (no result: dFosB act) | Rh123 counter inactive
O=C(N/N=C/c1cccc(O)c1)c1csc2ccccc12	MPTP block 108.5 | Rh123 counter inactive | MPTP abs DR 1.07 | MPTP cs DR inactive
COc1ccc2cc(/C=C3\SC(=S)NC3=O)c(N3CCOCC3)nc2c1	MPTP block 80.1 | Rh123 counter 72.0
CCN(CC)CCN(C(=O)c1ccc2c(c1)CCCC2)c1nc2ccc(C)cc2s1	none
CCc1nc2ccc(C(=O)NCc3ccccc3OC)cn2c1N(CC)CCN(C)C	none (no result: HSF1 inh, HSP90 refold inh, dFosB act, HSF1 activator, Platelet DG rel)
O=[N+]([O-])c1cc(S(=O)(=O)C(F)(F)F)ccc1Sc1nc2ccccc2[nH]1	dFosB act inconclusive, MPTP block 56.6 | Rh123 counter 90.7
